According to PubChem BioAssay (NCATS):
Results filed as inconclusive are left out. Where a call stands in place of a potency, no number is given. Values without a mark were called inactive. Calls of active or inactive are those of the source. Calls follow the shape of the dose curve; as a rule, active = well fitted curve in the direction sought with a large enough effect; inconclusive = small, poorly fitted or top-dose-only effect, or another doubt; inactive = no such curve, though single readings can be large; an effect the other way counts as inactive or inconclusive.

Assays:
HEK293 = test: Cytotoxic Profiling of Annotated Libraries Using Quantitative High-Throughput Screening (AID 1296008); settings: Five cell lines viability, CellTiter-Glo ATP luminescence, 48-72 h; max response: stronger effect = lower value; also: nearly all actives have a fitted effect of over 60% in size
In short: (§1)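 Compounds were pin-transferred onto cells and incubated 48 or 72 hr at 37 degree Celsius, 95% humidity. CellTiter-Glo was added, plates sat 10 min at room temperature, then ATP-coupled luminescence was imaged as the viability read-out.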

HaCat = test: as above; settings: Five cell lines viability, CellTiter-Glo ATP luminescence, 48-72 h; max response: stronger effect = lower value
In short: as §1

KB-3-1 = test: as above; settings: Five cell lines viability, CellTiter-Glo ATP luminescence, 48-72 h; max response: stronger effect = lower value
In short: as §1

NIH3T3 = test: as above; settings: Five cell lines viability, CellTiter-Glo ATP luminescence, 48-72 h; max response: stronger effect = lower value
In short: as §1

C33A = test: Primary qHTS to identify gynecologic anti-cancer compounds using libraries of approved drugs and bioactive compounds (AID 1345084); settings: Gynecologic cancer cell panel viability, ATPlite luminescence, 48 h; series mostly up to 57.5 µM; also: nearly all actives have a fitted effect of over 55% in size
In short: (§2)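 Cell viability after 48 h drug treatment, ATPlite luminescence readout; five doses.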

CAOV3 = test: as above; settings: Gynecologic cancer cell panel viability, ATPlite luminescence, 48 h; series mostly up to 57.5 µM
In short: as §2

CASKI = test: as above; settings: Gynecologic cancer cell panel viability, ATPlite luminescence, 48 h; series mostly up to 57.5 µM
In short: as §2

Es-2 = test: as above; settings: Gynecologic cancer cell panel viability, ATPlite luminescence, 48 h; series mostly up to 57.5 µM
In short: as §2

HeLa = test: as above; settings: Gynecologic cancer cell panel viability, ATPlite luminescence, 48 h; series mostly up to 57.5 µM
In short: as §2

Hek293T = test: as above; settings: Gynecologic cancer cell panel viability, ATPlite luminescence, 48 h, control line for the selectivity index; series mostly up to 57.5 µM
In short: as §2

JEG-3 = test: as above; settings: Gynecologic cancer cell panel viability, ATPlite luminescence, 48 h; series mostly up to 57.5 µM
In short: as §2
Potency is read from the fitted curve at half-maximal effect.

SMILES	max response (HEK293) [%]	max response (HaCat) [%]	max response (KB-3-1) [%]	max response (NIH3T3) [%]	Potency (C33A)	Potency (CAOV3)	Potency (CASKI)	Potency (Es-2)	Potency (HeLa)	Potency (Hek293T)	Potency (JEG-3)	outcome (KB-3-1)	Potency (HEK293)	Potency (HaCat)	Potency (KB-3-1)	Potency (NIH3T3)
C=C[C@H]1[C@H](O[C@@H]2O[C@H](CO)[C@@H](O)[C@H](O)[C@H]2O)OC=C(C(=O)OC)[C@H]1C/C=C(/C=O)[C@@H]1C(C(=O)OC)=CO[C@@H](O[C@@H]2O[C@H](CO)[C@@H](O)[C@H](O)[C@H]2O)[C@@H]1C=C	-29.3	-4.96	1.41	4.13	inactive	inactive	inactive	inactive	inactive	inactive	inactive	–	–	–	–	–
C/C=C1\[C@H](OC2OC(COC3OC(CO)C(O)C(O)C3O)C(O)C(O)C2O)OC=C(C(=O)OC)[C@H]1CC(=O)OCCc1ccc(O)cc1 (stereo partly drawn)	-70.9	-0.414	2.72	-38.2	inactive	inactive	inactive	inactive	inactive	inactive	inactive	–	–	–	–	–
CC1(C)CC[C@]2(C(=O)O[C@@H]3O[C@H](CO)[C@@H](O)[C@H](O)[C@H]3O)CC[C@]3(C)C(=CCC4[C@@]5(C)C[C@@H](O)[C@H](O)C(C)(C)C5[C@H](O)C[C@]43C)[C@@H]2[C@@H]1O (stereo partly drawn)	1.53	0.337	–	-3.1	inactive	inactive	inactive	inactive	inactive	inactive	inactive	inactive	–	–	–	–
CC(=O)O[C@@H]1c2c(C)coc2C(=O)[C@@]23O[C@@H]2CC[C@H](C)[C@@]13C	2.56	-14.6	9.51	4.3	inactive	inactive	inactive	inactive	inactive	inactive	inactive	–	–	–	–	–
COc1ccc(C[C@H](N)C(=O)N[C@@H]2[C@H](O)[C@H](n3cnc4c(N(C)C)ncnc43)O[C@@H]2CO)cc1	–	–	–	–	3.16 µM (active)	1.58 µM (active)	2.24 µM (active)	2.51 µM (active)	1.26 µM (active)	2.24 µM (active)	3.55 µM (active)	–	1.16 µM (active)	1.46 µM (active)	0.731 µM (active)	4.61 µM (active)
NCc1c[nH]c(=S)n1[C@@H]1CCc2c(F)cc(F)cc2C1	-9.28	3.97	-4.38	-1.29	inactive	inactive	inactive	inactive	inactive	inactive	inactive	–	–	–	–	–
CC1(C)CC[C@]2(C(=O)O[C@@H]3O[C@H](CO)[C@@H](O)[C@H](O)[C@H]3O)CC[C@]3(C)C(=CCC4[C@@]5(C)C[C@@H](O)[C@H](O)C(C)(C)C5CC[C@]43C)C2[C@@H]1O (stereo partly drawn)	0.957	2.98	–	-3.15	inactive	inactive	inactive	inactive	inactive	inactive	inactive	inactive	–	–	–	–
COc1ccc(CNC(=O)c2cc(-c3cncc(C)c3)ncc2-c2nccs2)nc1OC	-57.9	-36.2	–	-26.3	inactive	inactive	inactive	inactive	inactive	inactive	inactive	inactive	–	–	–	–
O=C(Nc1ccc(S(=O)(=O)Nc2nccs2)cc1)C(c1ccccc1)c1ccccc1	-0.0195	-1.59	5.78	3.11	inactive	inactive	inactive	inactive	inactive	inactive	inactive	–	–	–	–	–
CC1CC[C@]2(C(=O)O)CC[C@]3(C(=O)O)C(=CCC4[C@@]5(C)CC[C@H](O[C@@H]6O[C@H](CO)[C@@H](O)[C@H](O)[C@H]6O)C(C)(C)C5CC[C@]43C)C2C1C (stereo partly drawn)	-4.94	4.65	6.73	2.56	inactive	inactive	inactive	inactive	inactive	inactive	inactive	–	–	–	–	–
CC(C)CC(=O)OC1OC=C(CO[C@@H]2O[C@H](CO)[C@@H](O)[C@H](O)[C@H]2O)C2CC(O)C(O)(CO)C12 (stereo partly drawn)	-1.23	-4.52	2.5	-2.63	inactive	inactive	inactive	inactive	inactive	inactive	inactive	–	–	–	–	–
CC(=O)O[C@@H]1C[C@@H](OC(C)=O)C(C)(C)/C=C/[C@H](C)[C@H](OC(C)=O)[C@@]2(O)C[C@H](C)[C@H](OC(=O)c3ccccc3)[C@@H]2/C=C/1C	-1.35	4.68	5.28	-4.04	inactive	inactive	inactive	inactive	inactive	inactive	inactive	–	–	–	–	–
COC(=O)[C@@]1(c2ccc(C)cc2)C[C@H]1CN1CCC(O)(c2ccccc2)CC1	-9.08	-4.07	-2.51	-2.42	inactive	inactive	inactive	inactive	inactive	inactive	inactive	–	–	–	–	–
